Results filed as inconclusive are left out. Activity calls are given as the source filed them. Unless noted, calls follow the shape of the dose curve; as a rule, active = well fitted curve in the direction sought with a large enough effect; inconclusive = small, poorly fitted or top-dose-only effect, or another doubt; inactive = no such curve, though single readings can be large; an effect the other way counts as inactive or inconclusive.
Assays:
[1] = Quantitative High-Throughput drug screen in 47 multiple myeloma cell lines against the NCATS MIPE library collection: OCIMY5_PLB cell viability assay (AID 1918988); also: nearly all actives have a fitted effect of over 65% in size; also: potency is read from the fitted curve at half-maximal effect
Summary of the method: (§1)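 MIPE 4.0 approved/investigational drugs; 500 cells/well; 48 h 37 °C humidified 5% CO2; CTG luminescence readout; DMSO = 100%, media = 0% viability.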

[2] = Quantitative High-Throughput drug screen in 47 multiple myeloma cell lines against the NCATS MIPE library collection: OPM1_PLB cell viability assay (AID 1918989); also: nearly all actives have a fitted effect of over 40% in size; also: potency is read from the fitted curve at half-maximal effect
Summary of the method: as §1

[3] = Quantitative High-Throughput drug screen in 47 multiple myeloma cell lines against the NCATS MIPE library collection: U266_ATCC cell viability assay (AID 1919864); also: nearly all actives have a fitted effect of over 35% in size; also: potency is read from the fitted curve at half-maximal effect;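 as to viability (% of DMSO control): 0% = media-only wells without cells and 100% = DMSO-only wells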
Summary of the method: as §1

[4] = Quantitative High-Throughput drug screen in 47 multiple myeloma cell lines against the NCATS MIPE library collection: UTMC2_PLB cell viability assay (AID 1919868); details: CellTiter-Glo ATP luminescence, 48 h; viability (% of DMSO control): at 45.8 µM (top of the series); also: nearly all actives have a fitted effect of over 55% in size; also: potency is read from the fitted curve at half-maximal effect;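 as to viability (% of DMSO control): 100% = DMSO-only wells and 0% = media-only wells without cells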
Summary of the method: as §1

[5] = Quantitative High-Throughput drug screen in 47 multiple myeloma cell lines against the NCATS MIPE library collection: PE2_PLB cell viability assay (AID 1919869); also: nearly all actives have a fitted effect of over 35% in size; also: potency is read from the fitted curve at half-maximal effect
Summary of the method: as §1

[6] = Quantitative High-Throughput drug screen in 47 multiple myeloma cell lines against the NCATS MIPE library collection: OPM2_DSMZ cell viability assay (AID 1919872); also: nearly all actives have a fitted effect of over 30% in size; also: potency is read from the fitted curve at half-maximal effect
Summary of the method: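 Approved and investigational drugs from MIPE 4.0 were added by pin tool to 500 cells per well. After 48 hours at 37C, ATP-based CellTiter-Glo luminescence indicated remaining viability.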

[7] = Quantitative High-Throughput drug screen in 47 multiple myeloma cell lines against the NCATS MIPE library collection: KMS28BM_JCRB cell viability assay (AID 1919874); also: nearly all actives have a fitted effect of over 35% in size; also: potency is read from the fitted curve at half-maximal effect
Summary of the method: as §1

[8] = qHTS drug screen for cell cycle checkpoint inhibitors in PARPi-resistant BRCA-mutant ovarian cancer cell lines. (AID 1963452; calls by dose curve); details: PEO1/OlaR viability, CellTiter-Glo luminescence, 96 h, stronger effect = lower value
Summary of the method: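 PEO1, PEO4 and PEO1/OlaR ovarian cancer cells, 600 per well, exposed 96 h at 37C to a dilution series. Viability read by CellTiter-Glo luminescence, normalized to DMSO and empty wells; activity summarized as Z-AUC.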

[9] = qHTS for identification of novel therapeutic agents for treatment of microphthalmiaassociated transcription factor (MiT) renal cell carcinoma (RCC) (AID 1963991; calls by dose curve; also: potency is read from the fitted curve at half-maximal effect); details: CellTiter-Glo, 48 h; for z-score: stronger effect = lower value
Summary of the method: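 Curves over 11 concentrations were fitted to CellTiter-Glo luminescence, scaled between empty wells (0%) and DMSO (100%) viability. Cells were UOK109, UOK124 and UOK145 TFE3-fusion RCC lines at 500/well, exposed 48 hours at 37 C.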

[10] = Quantitative High-Throughput drug screen in 47 multiple myeloma cell lines against the NCATS MIPE library collection: XG1_PLB cell viability assay (AID 1919866); also: nearly all actives have a fitted effect of over 35% in size; also: potency is read from the fitted curve at half-maximal effect
Summary of the method: as §1

[11] = Quantitative High-Throughput drug screen in 47 multiple myeloma cell lines against the NCATS MIPE library collection: RPMI8226_ATCC cell viability assay (AID 1919871); also: nearly all actives have a fitted effect of over 30% in size; also: potency is read from the fitted curve at half-maximal effect
Summary of the method: as §1

[12] = Quantitative High-Throughput drug screen in 47 multiple myeloma cell lines against the NCATS MIPE library collection: KMS11_JCRBsus cell viability assay (AID 1919873); also: nearly all actives have a fitted effect of over 50% in size; also: potency is read from the fitted curve at half-maximal effect
Summary of the method: as §1

[13] = tested on: 3D7; assay: qHTS profiling for inhibitors of Plasmodium falciparum proliferation (AID 504749);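 also: 0% = DMSO vehicle and full inhibition = artemisinin control; nearly all actives have a fitted effect of over 60% in size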; details: P. falciparum in erythrocytes, SYBR Green DNA, 72 h; series mostly up to 28.7 µM
Summary of the method: (§2)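 Parasite proliferation within erythrocytes, 72 h exposure. Endpoint: SYBR Green I fluorescence after overnight lysis at room temperature. Controls: 0.29 uM artemisinin, DMSO.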

[14] = tested on: 7G8; assay: as above; details: P. falciparum in erythrocytes, SYBR Green DNA, 72 h; series mostly up to 28.7 µM
Summary of the method: as §2

[15] = Quantitative High-Throughput drug screen in 47 multiple myeloma cell lines against the NCATS MIPE library collection: XG6_PLB cell viability assay (AID 1919865); also: nearly all actives have a fitted effect of over 40% in size; also: potency is read from the fitted curve at half-maximal effect
Summary of the method: as §1

[16] = Quantitative High-Throughput drug screen in 47 multiple myeloma cell lines against the NCATS MIPE library collection: PCM6_Riken cell viability assay (AID 1919870); also: nearly all actives have a fitted effect of over 30% in size; also: potency is read from the fitted curve at half-maximal effect
Summary of the method: as §1

[17] = Quantitative High-Throughput drug screen in 47 multiple myeloma cell lines against the NCATS MIPE library collection: VP6_DJ cell viability assay (AID 1919867); also: potency is read from the fitted curve at half-maximal effect; nearly all actives have a fitted effect of over 40% in size
Summary of the method: as §1

[18] = Quantitative High-Throughput drug screen in 47 multiple myeloma cell lines against the NCATS MIPE library collection: SKMM1_PLB cell viability assay (AID 1919863); details: SKMM1 myeloma viability, CellTiter-Glo ATP, 48 h; viability: stronger effect = lower value; also: nearly all actives have a fitted effect of over 35% in size; also: potency is read from the fitted curve at half-maximal effect
Summary of the method: as §1

[19] = measured here: PEO1 parental Z-AUC
[20] = TFE3-RCC UOK109 viability, measured here: UOK109 Z-AUC
[21] = TFE3-RCC viability, measured here: UOK124 Z-AUC
[22] = TFE3-RCC viability, measured here: UOK145 Z-AUC

## CCCC[N+]1(C)[C@H]2CC(OC(=O)[C@H](CO)c3ccccc3)C[C@H]1[C@H]1O[C@H]12 (stereo partly drawn)
[1]
  Potency: inactive
[2]
  Potency: inactive
[3]
  Potency: inactive
[4]
  Potency: inactive
[5]
  Potency: inactive
[6]
  Potency: inactive
[7]
  Potency: inactive
[8]
  Z-AUC: 1.48 (inactive)
[8]; [19]
  Z-AUC: 1.34
[8]; measured here: PEO4 Z-AUC
  Z-AUC: 1.36
[9]; [20]
  z-score: 0.529
[9]; [21]
  z-score: 0.336
[9]; [22]
  z-score: 0.453

## CCc1c(C(=O)C(N)=O)c2c(OCC(=O)O)cccc2n1Cc1ccccc1
[1]
  Potency: inactive
[2]
  Potency: inactive
[3]
  Potency: inactive
[10]
  Potency: inactive
[5]
  Potency: inactive
[11]
  Potency: inactive
[6]
  Potency: inactive
[12]
  Potency: inactive
[7]
  Potency: inactive
[8]
  Z-AUC: 0.107 (inactive)
[8]; [19]
  Z-AUC: 0.125
[8]; measured here: PEO4 Z-AUC
  Z-AUC: 0.188

## C[C@]12CCC(=O)C(O)=C1CC[C@@H]1[C@H]3CCC(=O)[C@@]3(C)CC[C@@H]12
[1]
  Potency: 18700 nM (active)
[2]
  Potency: inactive
[6]
  Potency: inactive
[13]
  Potency: inactive
[14]
  Potency: inactive

## CC(C)(C)[C@]1(O)C[C@@H]2OC(=O)C[C@@]23C(=O)O[C@@H]2OC(=O)[C@H](O)C213 (stereo partly drawn)
[1]
  Potency: inactive
[2]
  Potency: inactive
[3]
  Potency: inactive
[15]
  Potency: inactive
[16]
  Potency: inactive
[6]
  Potency: inactive
[12]
  Potency: inactive
[7]
  Potency: inactive

## COc1cccc2c1[C@]13CCN(CC4CC4)[C@H](C2)[C@]1(OC)CCC(=O)C3
[1]
  Potency: inactive
[2]
  Potency: inactive
[3]
  Potency: inactive
[15]
  Potency: inactive
[17]
  Potency: 20900 nM (active)
[6]
  Potency: inactive
[12]
  Potency: inactive
[7]
  Potency: inactive
[9]; [20]
  z-score: 0.6
[9]; [21]
  z-score: 0.387
[9]; [22]
  z-score: 0.213

## CC(O)=C(C#N)C(=O)Nc1cc(Br)ccc1Br
[1]
  Potency: 1660 nM (active)
[18]
  Potency: 20900 nM (active)
[17]
  Potency: 2960 nM (active)
[16]
  Potency: 1320 nM (active)
[11]
  Potency: 11800 nM (active)
[6]
  Potency: inactive
[9]; [20]
  z-score: 0.277
[9]; [21]
  z-score: 0.279
[9]; [22]
  z-score: 0.63

## C[C@@H]1CC[C@@]2(OC1)O[C@H]1C[C@H]3[C@@H]4CC=C5C[C@@H](O[C@@H]6O[C@H](CO)[C@@H](O[C@@H]7O[C@@H](C)[C@H](O)[C@@H](O)[C@@H]7O)[C@H](O)[C@@H]6O[C@@H]6O[C@@H](C)[C@H](O)[C@@H](O)[C@@H]6O)CC[C@]5(C)[C@@H]4CC[C@]3(C)[C@@H]1[C@H]2C
[1]
  Potency: 1660 nM (active)
[2]
  Potency: 2960 nM (active)
[18]
  Potency: 2350 nM (active)
[15]
  Potency: 3720 nM (active)
[10]
  Potency: 2640 nM (active)
[17]
  Potency: 2960 nM (active)
[4]
  Potency: 2640 nM (active)
[6]
  Potency: 2090 nM (active)
[12]
  Potency: 2350 nM (active)
[7]
  Potency: 2960 nM (active)

## COc1ccc(C(=O)c2c(C)n(CCN3CCOCC3)c3cc(I)ccc23)cc1
[1]
  Potency: 9350 nM (active)
[2]
  Potency: 18700 nM (active)
[18]
  Potency: 16600 nM (active)
[17]
  Potency: 6620 nM (active)
[5]
  Potency: 13200 nM (active)
[6]
  Potency: 26400 nM (active)
[12]
  Potency: 23500 nM (active)
[8]
  Z-AUC: -0.298 (inactive)
[8]; [19]
  Z-AUC: -0.515
[8]; measured here: PEO4 Z-AUC
  Z-AUC: -0.461

## O=C1C=CC[C@@H]2[C@H]3CCCN4CCC[C@@H](CN12)[C@@H]34
[1]
  Potency: 2960 nM (active)
[18]
  viability: 117% (inactive)
[3]
  Potency: 16600 nM (active)
[10]
  Potency: inactive
[4]
  Potency: inactive
[6]
  Potency: inactive
[12]
  Potency: inactive
[8]
  Z-AUC: 0.0265 (inactive)
[8]; [19]
  Z-AUC: 1.52
[8]; measured here: PEO4 Z-AUC
  Z-AUC: 0.946

## COc1ccc(N(C(=O)Oc2c(C)cccc2C)c2ccnc(Nc3ccc(N4CCN(C)CC4)cc3)n2)c(OC)c1
[1]
  Potency: 1180 nM (active)
[2]
  Potency: 20900 nM (active)
[15]
  Potency: 332 nM (active)
[17]
  Potency: 2960 nM (active)
[4]
  viability (% of DMSO control): 84% (active)
[5]
  Potency: 2640 nM (active)
[11]
  Potency: 4180 nM (active)
[12]
  Potency: 9350 nM (active)
[7]
  Potency: 7430 nM (active)
[8]
  Z-AUC: -0.241 (inactive)
[8]; [19]
  Z-AUC: 0.364
[8]; measured here: PEO4 Z-AUC
  Z-AUC: 0.481

## O=C(O)CNC(=O)c1c(O)c2ccccc2n(Cc2ccccc2)c1=O
[1]
  Potency: inactive
[2]
  Potency: inactive
[15]
  Potency: inactive
[10]
  Potency: inactive
[16]
  Potency: inactive
[12]
  Potency: inactive
[7]
  Potency: inactive
[8]
  Z-AUC: -0.292 (inactive)
[8]; [19]
  Z-AUC: 0.683
[8]; measured here: PEO4 Z-AUC
  Z-AUC: 0.802

## COc1cc([C@@H]2c3cc4c(cc3[C@@H](O)C3COC(=O)C32)OCO4)cc(OC)c1O (stereo partly drawn)
[1]
  Potency: 10.5 nM (active)
[2]
  Potency: 52.6 nM (active)
[18]
  Potency: 16.6 nM (active)
[17]
  Potency: 52.6 nM (active)
[4]
  Potency: 46.9 nM (active)
[5]
  Potency: 52.6 nM (active)
[16]
  Potency: 46.9 nM (active)
[11]
  Potency: 118 nM (active)
[6]
  Potency: 41.8 nM (active)
[12]
  Potency: 9.3 nM (active)
[7]
  Potency: 3.3 nM (active)
[8]
  Z-AUC: -0.729 (inactive)
[8]; [19]
  Z-AUC: -0.507
[8]; measured here: PEO4 Z-AUC
  Z-AUC: -1.03

## CSCC[C@@H](NC(=O)[C@@H](Cc1ccccc1)NC(=O)CNC(=O)CNC(=O)[C@@H](N)Cc1ccc(O)cc1)C(=O)O
[1]
  Potency: inactive
[2]
  Potency: inactive
[5]
  Potency: inactive
[6]
  Potency: inactive
[12]
  Potency: inactive
[7]
  Potency: inactive
[8]
  Z-AUC: 1.29 (inactive)
[8]; [19]
  Z-AUC: 1.17
[8]; measured here: PEO4 Z-AUC
  Z-AUC: 1.05
[9]; [20]
  z-score: 0.576
[9]; [21]
  z-score: 0.642
[9]; [22]
  z-score: 1.12

## Cc1ccccc1-n1c(Cn2cnc3c(N)ncnc32)nc2cccc(C)c2c1=O
[1]
  Potency: 1660 nM (active)
[2]
  Potency: 332 nM (active)
[18]
  Potency: 526 nM (active)
[15]
  Potency: 469 nM (active)
[10]
  Potency: 209 nM (active)
[17]
  Potency: 187 nM (active)
[4]
  Potency: 66.2 nM (active)
[16]
  Potency: 1660 nM (active)
[6]
  Potency: 1050 nM (active)
[7]
  Potency: 372 nM (active)
[8]
  Z-AUC: -0.47 (inactive)
[8]; [19]
  Z-AUC: 0.542
[8]; measured here: PEO4 Z-AUC
  Z-AUC: 0.532
[9]; TFE3-RCC UOK109 viability
  Potency: 235 nM (active)
[9]; [20]
  z-score: -2.22
[9]; [21]
  z-score: -1.13
[9]; [22]
  z-score: -1.88
